Bioassay records from PubChem.
BAZ2B inh = inhibitors of human BAZ2B bromodomain; 360,000 tested, 4.4% active; AlphaScreen BAZ2B-H3K14Ac peptide displacement; AID 504333; Potency, µM (series often up to 114 µM), inactives show at the top dose activity change, negative = inhibition, most hits filed as inhibitors; also: % is scaled to controls: 0 for no effect and ±100 for the full control effect; nearly all actives have a fitted effect of over 60% in size
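AlphaScreen luminescence quantifies BAZ2B engagement of H3K14Ac peptide; the protein and biotinylated peptide are both at 50 nM final, buffer PBS pH 7.4 with 0.01% Tween-20, all steps at room temperature.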
JMJD2A Tudor inh = inhibitors of human JMJD2A Tudor domain; O75164; Potency, µM (top dose mostly 114 µM), without a hit: top-dose activity change, negative = inhibition, most hits filed as inhibitors; AlphaScreen JMJD2A-Tudor / H3K4me3 peptide binding; 390,000 tested, 4.4% active; also: % is scaled to controls: 0 for no effect and ±100 for the full control effect; nearly all actives have a fitted effect of over 50% in size
G9a block = blocks human histone lysine methyltransferase G9a. Q96KQ7. G9a H3K9 monomethylation, AlphaScreen, 2 h. Potency, µM (highest dose often 102 µM), inactives show at the top dose activity, negative = inhibition, hits mostly inhibitors. 350,000 tested, 8.8% active. AID 504332; also: % is scaled to controls: 0 for no effect and ±100 for the full control effect; nearly all actives have a fitted effect of over 75% in size
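G9a (20 nM) was preincubated 15 min with compound, then reacted 2 h at room temperature with 500 nM biotin-H3K9 peptide and 20 µM SAM. Monomethyl-H3K9 detected by AlphaScreen using anti-H3K9me1 antibody.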
HP1b binding inh = blocks HP1-beta chromodomain binding to methylated histone tails; 390,000 tested, 0.56% active; AlphaScreen HP1-beta / biotin-H3K9me3 peptide binding; Potency, µM (series often up to 114 µM), without a hit: at the top dose activity change, negative = inhibition, actives largely listed as inhibitors; also: nearly all actives have a fitted effect of over 70% in size
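AlphaScreen: HP1-beta (50 nM) preformed 30 min with biotin-H3(1-18)K9me3 peptide (50 nM) in PBS pH 7.4, 0.01% Tween-20. Compound added for 30 min at RT, then streptavidin donor/nickel chelate acceptor beads (10 ug/mL) for 30 min.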
L3MBTL1 inh = blocks human L3MBTL1; Potency, µM (highest dose often 57.1 µM), without a hit: top-dose activity, negative = inhibition, actives largely listed as inhibitors; AID 485360; 230,000 tested, 0.66% active; AlphaScreen L3MBTL1–H3K9me1 peptide binding; also: % is scaled to controls: 0 for no effect and ±100 for the full control effect; nearly all actives have a fitted effect of over 60% in size
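AlphaScreen assay: L3MBTL1 (50 nM final) was preincubated 30 min at room temperature with biotinylated H3(1-15)K9me1 peptide (75 nM final), then 30 min with library compounds; streptavidin donor and nickel chelate acceptor beads (10 ug/mL final) added, 30 min dark.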
Numbers without * were called inactive; ? = inconclusive; . = not tested or not shown; [ ] = another dose, or the depositor's remark. Rows were chosen to be rich in hits. Some 11% of all compounds tested hit in one or more screens of this group. Calls follow the shape of the dose curve; as a rule, active = well fitted inhibition curve with a large enough effect; inconclusive = small, poorly fitted or top-dose-only effect; inactive = no such curve, though single readings can be large or run the other way. Potency is read from the fitted curve at half-maximal effect.

SMILES	BAZ2B inh	JMJD2A Tudor inh	G9a block	HP1b binding inh	L3MBTL1 inh
COc1cc(/C=C/C(=O)Nc2nnc(CC(C)(C)C)s2)cc(OC)c1OC	-11.5%	?	2.24µM*	?	5.9%
O=C(Nn1cnnc1)c1ccccc1Cl	-0.1%	-12.3%	-20.6%[2.33 µM]	33.6%	.
CCOC(=O)c1c(C)n(CC(O)c2ccccc2)c2ccc(O)cc12 (stereo not given)	?	-25.2%	56.2µM*	17.4%	-9.3%
CCn1c(SCC(=O)Nc2cc(C(C)(C)C)nn2-c2ccccc2)nnc1-c1cccs1	-29.4%	-12.8%	8.7%[59 µM]	27.1%	6.0%
Clc1ccc(CN2CCN(c3ncccn3)CC2)cc1Cl	79.4µM*	12.6µM*	.	-23.8%	-3.0%
Cc1nnc(NC(=O)CC(C)c2ccccc2)s1 (stereo not given)	8.5%	8.2%	.	31.9%	5.2%
Cc1cccc(N2CCN(Cc3nnc(-c4ccccc4C)o3)CC2C)c1 (stereo not given)	?	79.4µM*	?	-8.3%	.
Cc1cccc(C)c1NC(=O)CC(NCc1ccco1)C(=O)O (stereo not given)	-33.9%	20µM*	-40.1%[12.7 µM]	13.1%	-4.6%
O=C(c1ccccc1O)N(Cc1ccccc1)Cc1ccccc1	.	-34.7%	.	.	.
Cc1ccc(S(=O)(=O)NCC23C=CC(O2)C2C(=O)N(c4ccccc4)C(=O)C23)cc1 (stereo not given)	7.6%	?	?	?	.
CNS(=O)(=O)c1ccc2c3c(cccc13)C(=O)N2	0.1%	0.0%	.	39.9%	0.2%
O=C(NCCO)/C(=C/c1ccco1)NC(=O)c1ccco1	.	-9.7%	.	22.8%	.
COc1cccc([C@@H]2Oc3ccc(OC)cc3C(=O)[C@H]2O)c1	10.3%	-9.1%	79.4µM*	33.9%	12.1%
O=C(c1ccc(Sc2cccc(Cl)c2)c([N+](=O)[O-])c1)N1CCN(c2ccccn2)CC1	?	?	15.8µM*	?	.
O=NC1=C(c2c(O)[nH]c3ccccc23)CCCC1	-6.3%	-15.2%	?	11.8%	.
Cc1ccc(C)c(NC(=O)CN2C(=O)c3cccnc3Oc3ccc(C)cc32)c1	-8.5%	-29.4%	-47.5%[59 µM]	21.5%	.
CCc1ccc(NC(=O)c2ccc3c(c2)nnn3CC)cc1	0.4%	-6.8%	-0.9%[59 µM]	7.3%	.
Cc1ccccc1N1C(=O)c2sc3nc4c(c(=O)n3c2C1=O)CCC4	4.9%	?	8.91µM*	-49.1%	-8.1%
O=C(CSCn1nnc2c(=O)[nH]c(Cc3ccc(F)cc3)nc21)Nc1cccc(C(F)(F)F)c1	2.7%	-2.1%	-1.8%[59 µM]	49.1%	.
COc1ccc(-c2csc(NCc3ccco3)n2)cc1	50.1µM*	79.4µM*	39.8µM*	?	-3.3%
O=C(O)CCCCCNC(=O)/C(=C\c1ccco1)NC(=O)c1ccco1	-30.1%	1.0%	?	31.0%	?
CC(=O)Nc1cc2c(cc1Br)OCCO2	5.3%	-11.7%	-5.5%[12.7 µM]	7.5%	6.5%
CCn1cc2nc(SCC(=O)Nc3ccccc3C(F)(F)F)n(Cc3ccc(C)cc3)c(=O)c2n1	?	-41.3%	?	8.4%	.
CCOC(=O)[C@H]1[C@H]2COc3ccc(C)cc3[C@@H]2N2C(=O)CN(C)C(=O)[C@@]12C	.	-20.9%	.	24.6%	.
CCn1ncc(Br)c1C(=O)Nc1ccccc1OC	9.4%	56.2µM*	6.3%	27.2%	.
SMILES	BAZ2B inh	JMJD2A Tudor inh	G9a block	HP1b binding inh	L3MBTL1 inh
CCC(=O)Nc1ccc2c(c1)nc1n2CCN(CCOC)C1	-13.7%	1.3%	31.6µM*	63.5%	.
COc1cccc(C2c3c(ncn(-c4ccccc4C#N)c3=N)Oc3ccc4ccccc4c32)c1 (stereo not given)	.	56.2µM*	.	.	.
COc1ccc(CC(=O)NCCN2CCOCC2)cc1	-2.2%	-13.4%	7.4%	42.5%	.
Cc1nnc(NCc2ccco2)s1	-5.8%	-3.8%	18.4%	22.7%	6.6%
COc1ccc(NC(=O)Nc2ccccc2OCc2cc(=O)n3ccccc3n2)c(OC)c1	-7.0%	-20.5%	-30.5%[59 µM]	0.5%[57 µM]	.
CCCN1CCC(=NNc2ccc(S(=O)(=O)N(CC)CC)cc2[N+](=O)[O-])CC1	?	?	35.5µM*	?	-1.7%
C[N+]1(CC(=O)OCCCc2ccccc2)CCCC1	56.2µM*	?	10µM*	21.1%	-1.1%
CC(=O)N1N=C2/C(=C/c3ccccc3)CCCC2C1c1ccccc1 (stereo not given)	-21.8%	?	.	-8.3%	0.4%
COc1cc(NC(=O)CC(C)n2ccnc2)cc(OC)c1 (stereo not given)	1.0%	-4.9%	5.3%	32.5%	.
Cc1ccc(C(NC(=O)C(C)C)c2cc([N+](=O)[O-])c3cccnc3c2O)cc1 (stereo not given)	7.94µM*	25.1µM*	?	-8.4%	25.1µM*
COCCN(C/C=C/c1ccccc1)C/C=C/c1ccccc1	?	1µM*	7.08µM*	?	-5.1%
O=C(Nc1nc2ccccc2c(=O)s1)c1ccco1	-28.7%	-14.6%	70.8µM*	19.5%	.
CCn1c(=O)cc(SCC(=O)NCc2ccc(F)cc2Cl)c2ccccc21	-2.6%[57.1 µM]	-2.7%	-2.4%[59 µM]	30.7%	.
Cc1ccc(C[C@H](C(=O)O)N2C(=O)c3ccc(C(=O)O)cc3C2=O)cc1	2.7%	-14.5%	3.9%[12.7 µM]	.	5.2%
CCOC(=O)c1c(Nc2cc(C)cc(C)c2)nnc(-c2ccccc2)c1-c1ccccc1	-38.2%	?	3.55µM*	-5.3%	.
CCc1noc(C)c1C(=O)NNC(=O)COc1ccc(Br)cc1	-12.2%	-8.2%	53.5%	18.8%	.
CCOc1ccccc1OCC(=O)Nc1ccc(N2CCCCC2)cc1	-38.1%	?	?	16.5%	-23.3%
CCc1ccc[n+](-c2[nH]c(=O)sc2/C=N/N=C(\[O-])c2ccncc2)c1	?	-12.4%	39.8µM*	24.2%	.
CCCOc1ccc(C(=O)CCCC(=O)c2ccc(OCCC)cc2)cc1	43.7%	12.0%	.	48.1%	42.3%
COc1ccc(NC(=O)CSc2n[nH]c(-c3ccco3)n2)cc1	?	-6.5%	-2.1%[12.7 µM]	56.2%	15.1%
C=CCOc1ccc2ccccc2c1CNn1c(C)n[nH]c1=S	40.9%	?	.	26.8%	18.0%
